Results reported in PubChem BioAssay.
Calls of active or inactive are those of the source. Unless noted, no rule for the calls is given here.

Tests used:
[1] = HepG2 liver cancer cell viability effects, profiling panel, resazurin fluorescence, 24 h, PK04 Diversity Set (AID 1172); settings: higher = more signal
[2] = basal S. cerevisiae growth modulation, no modifier, primary screen, OD600, strain BY4716, 24 h, basal condition (AID 1173); settings: OD600, 24 h, higher = more signal, called active from +8 up or from −8 down
[3] = MM1S myeloma cell viability, profiling panel, resazurin fluorescence, basal, 24 h, PK04 Diversity Set (AID 1174); settings: higher = more signal, called active from +8 up or from −8 down;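 also: MM1S multiple myeloma cell line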
[4] = target: Dihydroorotate dehydrogenase (quinone), mitochondrial (Plasmodium falciparum (isolate 3D7)) (UniProt Q08210); assay: PfDHODH enzyme inhibitors, primary screen, biochemical, C-terminal His tag, absorbance 600 nm (AID 1175); settings: DCIP absorbance 600 nm, higher = more signal, called active from +8 up or from −8 down;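 also: recombinant parasite enzyme with a five histidine tag at its C terminus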
[5] = P. aeruginosa biofilm formation inhibitors, primary screen, strain PAO1, LB-PBS medium, absorbance 600 nm (AID 1176); settings: P. aeruginosa PAO1 growth/biofilm, A600, 12 h; higher = more signal
[6] = S. cerevisiae RM11-1a growth modifiers, primary screen, strain RM11-1a, OD600, basal, 24 h (AID 1177); settings: OD600, 24 h, higher = more signal, called active from +8 up or from −8 down;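 also: cultures grown under basal conditions with no added stressor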
[7] = E. coli acrAB mutant growth effects, primary screen, E. coli filamentation inducers, strain DRC39, OD650, 24 h (AID 1178); settings: higher = more signal, called active from +8 up or from −8 down;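 also: growth measured as culture turbidity by optical density at 650 nm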
[8] = E. coli acrAB mutant growth effects, primary screen, E. coli filamentation inducers, strain DRC39, OD650, 48 h (AID 1179);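 also: screen aims at cell division blockers that make cells filament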; settings: E. coli DRC39 delta-acrAB growth, higher = more signal, called active from +8 up or from −8 down
[9] = RPMI8226 myeloma cell viability, profiling panel, resazurin fluorescence, basal, 24 h, PK04 Diversity Set (AID 1180); settings: higher = more signal;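 also: RPMI8826 multiple myeloma cell line at 5000 cells per well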
[10] = target: E3 ubiquitin-protein ligase XIAP (Homo sapiens) (UniProt P98170); assay: XIAP binders, primary screen, biophysical, small-molecule microarray, fluorescence 635 nm (AID 1181); settings: small-molecule microarray binding, higher = more signal;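 also: score merges 667 nm emission and signal to noise over triplicate slides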
[11] = test system: XIP peptide (Xip251-270) binding; assay: small-molecule binders of XIP peptide, primary screen, biochemical, small-molecule microarray, fluorescence 635/667 nm, 0.1 µg/mL protein (AID 1182); settings: fluorescent protein binding, 635 nm, higher = more signal, called active from +8 up or from −8 down
XIP peptide (Xip251-270) = assay: small-molecule binders of XIP peptide, primary screen, biochemical, small-molecule microarray, fluorescence 635/667 nm, 0.5 µg/mL protein (AID 1183); settings: small-molecule microarray binding, fluorescence 635 nm; higher = more signal
[12] = Plasmodium falciparum growth inhibition, primary screen, strain 3D7, DAPI fluorescence, 100 nL (AID 1184);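 also: parasites grown inside human red blood cells in medium with human serum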; settings: P. falciparum 3D7 growth, 3 d, higher = more signal
[13] = target: Homeobox protein Hox-A13 (Mus musculus) (UniProt Q62424); assay: inhibitors of HoxA13-DNA binding, primary screen, biochemical, fluorescence polarization, labeled oligonucleotide (AID 1185); settings: 15 min, higher = more signal, called active from +8 up or from −8 down
Sequence of Homeobox protein Hox-A13 (Mus musculus) (Q62424 whole entry, looked up): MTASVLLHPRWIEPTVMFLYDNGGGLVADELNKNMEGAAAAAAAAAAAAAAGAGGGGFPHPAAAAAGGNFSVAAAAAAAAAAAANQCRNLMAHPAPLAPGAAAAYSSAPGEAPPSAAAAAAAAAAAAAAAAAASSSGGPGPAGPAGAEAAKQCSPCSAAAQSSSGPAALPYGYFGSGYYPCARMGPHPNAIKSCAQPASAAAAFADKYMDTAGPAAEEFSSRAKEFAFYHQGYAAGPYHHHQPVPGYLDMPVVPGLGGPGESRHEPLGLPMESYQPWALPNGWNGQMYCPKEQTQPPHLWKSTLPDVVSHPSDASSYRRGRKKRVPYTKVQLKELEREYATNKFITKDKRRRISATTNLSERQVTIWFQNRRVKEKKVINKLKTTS

Sequence of Dihydroorotate dehydrogenase (quinone), mitochondrial (Plasmodium falciparum (isolate 3D7)) (Q08210 whole entry, looked up): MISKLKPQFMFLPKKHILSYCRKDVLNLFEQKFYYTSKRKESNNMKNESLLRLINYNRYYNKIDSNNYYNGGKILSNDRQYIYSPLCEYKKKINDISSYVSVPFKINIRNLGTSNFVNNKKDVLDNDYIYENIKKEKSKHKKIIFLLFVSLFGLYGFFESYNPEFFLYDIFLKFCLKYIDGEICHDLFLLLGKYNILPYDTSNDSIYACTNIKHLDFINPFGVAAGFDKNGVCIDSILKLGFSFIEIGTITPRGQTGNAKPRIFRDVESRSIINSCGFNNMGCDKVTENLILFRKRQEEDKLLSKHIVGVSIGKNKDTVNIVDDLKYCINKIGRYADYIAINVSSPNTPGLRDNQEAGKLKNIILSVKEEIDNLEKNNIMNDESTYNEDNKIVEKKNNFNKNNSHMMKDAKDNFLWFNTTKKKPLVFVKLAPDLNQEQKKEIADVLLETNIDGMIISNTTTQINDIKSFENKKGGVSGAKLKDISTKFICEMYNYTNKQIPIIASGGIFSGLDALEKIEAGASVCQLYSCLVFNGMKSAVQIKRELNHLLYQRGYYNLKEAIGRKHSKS
Sequence of E3 ubiquitin-protein ligase XIAP (Homo sapiens) (P98170 whole entry, looked up): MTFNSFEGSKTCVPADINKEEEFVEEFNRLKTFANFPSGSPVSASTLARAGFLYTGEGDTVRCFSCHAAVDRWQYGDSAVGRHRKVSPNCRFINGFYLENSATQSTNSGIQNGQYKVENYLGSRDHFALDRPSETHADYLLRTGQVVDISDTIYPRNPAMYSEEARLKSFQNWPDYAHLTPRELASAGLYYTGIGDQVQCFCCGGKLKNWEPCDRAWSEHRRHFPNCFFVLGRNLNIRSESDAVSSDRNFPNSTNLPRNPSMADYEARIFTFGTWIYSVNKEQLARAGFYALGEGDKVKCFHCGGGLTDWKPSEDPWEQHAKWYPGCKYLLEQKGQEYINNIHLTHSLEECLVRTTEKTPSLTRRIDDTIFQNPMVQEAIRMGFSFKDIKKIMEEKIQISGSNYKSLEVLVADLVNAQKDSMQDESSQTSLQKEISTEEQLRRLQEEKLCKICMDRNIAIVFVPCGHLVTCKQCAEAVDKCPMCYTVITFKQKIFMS

Row | Structure (SMILES) | z-score [1] | z-score [2] | z-score [3] | composite z-score [4] | z-score [5] | z-score [6] | z-score [7] | z-score [8] | z-score [9] | composite z-score [10] | composite z-score [11] | composite z-score (XIP peptide (Xip251-270)) | z-score [12] | z-score [13]
1 | CCN1C(=O)[C@H]2[C@H]3[C@H](O)[C@H](O)CC(=NO[C@H](C)c4cn([C@H](CO)Cc5ccccc5)nn4)[C@@H]3CC[C@H]2C1=O | -0.948 | 0.0722 (inactive) | -1.37 (inactive) | -0.613 (inactive) | 0.359 (inactive) | -0.141 (inactive) | 1.44 (inactive) | 0.829 (inactive) | -1.46 | 0.0178 | 1.66 (inactive) | 0.722 | 1.44 | -2.36 (inactive)
2 | O=C1[C@H]2[C@H]3[C@H](O)[C@H](O)CC(=NOC[C@@H](O)COCc4ccco4)[C@@H]3CC[C@H]2C(=O)N1Cc1ccccc1 | 0.379 | -1.64 (inactive) | -0.737 (inactive) | -0.137 (inactive) | -1.01 (inactive) | -0.426 (inactive) | 0.17 (inactive) | 0.616 (inactive) | 0.569 | -0.194 | 0.41 (inactive) | 0.64 | -0.986 | -2.98 (inactive)
3 | CCOC(=O)CCN1C(=O)[C@H]2[C@H]3[C@H](O)[C@H](O)CC(=NOCC(C)C)[C@@H]3CC[C@H]2C1=O | -0.452 | -0.824 (inactive) | -0.665 (inactive) | -0.449 (inactive) | 0.377 (inactive) | -0.992 (inactive) | -0.268 (inactive) | -0.321 (inactive) | -0.889 | 0.0819 | -0.0503 (inactive) | 0.203 | -0.379 | -3.95 (inactive)
4 | COC(=O)[C@@H]1CC[C@H](C)[C@@H](c2ccc(C)cc2)N1C(=O)c1ccc(C=NOC[C@@H](O)[C@H]2O[C@@H]3OC(C)(C)O[C@@H]3[C@H]2O)cc1 | -0.187 | -0.318 (inactive) | -1.05 (inactive) | -0.354 (inactive) | 0.642 (inactive) | -0.168 (inactive) | 0.507 (inactive) | 0.577 (inactive) | -0.772 | -0.173 | 0.102 (inactive) | 0.228 | -0.209 | -6.03 (inactive)
5 | COC(=O)C(C(=O)OC)C1CCCC(=O)C1 (stereo not given) | -0.598 | -0.272 (inactive) | -1.14 (inactive) | 0.437 (inactive) | -0.482 (inactive) | 0.386 (inactive) | -1.37 (inactive) | -0.561 (inactive) | -0.53 | -0.34 | -0.0977 (inactive) | 0.237 | -0.468 | -0.243 (inactive)
6 | C[C@@H](c1ccccc1)N1C(=O)[C@H]2[C@H]3[C@H](O)[C@H](O)CC(=NOC[C@@H](O)COCc4ccco4)[C@H]3CC[C@H]2C1=O | -0.259 | -0.123 (inactive) | 0.899 (inactive) | -0.222 (inactive) | 0.118 (inactive) | -0.286 (inactive) | -0.501 (inactive) | -0.267 (inactive) | 0.0536 | -0.102 | 0.15 (inactive) | 0.316 | -2.06 | -3.21 (inactive)
7 | CC(C)=CCCC(C)=CCON=C1C[C@@H](O)[C@@H](O)[C@@H]2[C@@H]3C(=O)N(C4CCCCC4)C(=O)[C@@H]3CC[C@H]12 | -0.346 | -0.339 (inactive) | -2.69 (inactive) | 0.235 (inactive) | -0.437 (inactive) | 0.577 (inactive) | 0.354 (inactive) | 0.683 (inactive) | -1.7 | -0.111 | 1.45 (inactive) | 0.722 | 0.273 | -0.469 (inactive)
8 | CCOC(=O)CCN1C(=O)[C@H]2[C@H]3[C@H](O)[C@H](O)CC(=NOCC=C(C)CCC=C(C)C)[C@@H]3CC[C@H]2C1=O | 0.046 | 0.448 (inactive) | -0.836 (inactive) | 0.69 (inactive) | 0.176 (inactive) | -0.839 (inactive) | -1.15 (inactive) | -0.209 (inactive) | -0.871 | 0.175 | 0.257 (inactive) | 0.613 | 0.664 | -1.21 (inactive)
9 | COc1ccc(O[C@H]2C=C[C@@H](c3ccccc3)O[C@@H]2CO)cc1 | 0.121 | -4.83 (inactive) | 0.222 (inactive) | -0.163 (inactive) | 0.438 (inactive) | 0.0505 (inactive) | 0.137 (inactive) | -0.447 (inactive) | -0.5 | -0.042 | 0.0493 (inactive) | 0.546 | -0.672 | -1.6 (inactive)
10 | CCc1cc2c(nc1CC)CCN(CCC(C)=NOC(C)CN1CCCCc3nc(C)c(C)cc31)C2 (stereo not given) | 0.465 | -1.61 (inactive) | 0.0376 (inactive) | 0.0164 (inactive) | 0.417 (inactive) | 1.18 (inactive) | -0.148 (inactive) | -1.83 (inactive) | 0.825 | -0.02 | 0.531 (inactive) | 0.61 | -1.86 | -7.64 (inactive)
